Reference: the supplement of paper PMC11219838
Values without a mark were called inactive.

Assays:
Conditions in all cases: 60 µM; 5 days; temperature: 20 °C
Meloidogyne hapla J2 = assay: proportion of mobile M. hapla J2 relative to DMSO control (fraction of DMSO control); higher = more viable, less nematicidal, active = 0.7 or less
Summary of the method: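 Two biological replicates were run and averaged, each on 96-well plates in which about 25 M. hapla J2 sat in distilled water per well. Compound was pinned in to give 60 µM final and 0.6% v/v DMSO, and the sealed plates were shaken at 200 rpm and 20 °C for 5 days before 2 µL 1 M NaOH was added. Mobility was scored microscopically and divided by the mean from the plate's DMSO-only wells, of which there were eight.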

[1] = test system: Caenorhabditis elegans dauer (daf-2(e1370)); assay: proportion of mobile C. elegans dauer larvae relative to DMSO control (fraction of DMSO control); higher = more viable, less nematicidal, active = 0.63 or less; extreme values may be limits of the assay
Summary of the method: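 Synchronized C. elegans daf-2(e1370) larvae were held at 25 °C for 48 h on MYOB plates with E. coli OP50 to form dauers, and about 20 dauers were added per 96-well well in liquid NGM. Compound was pinned to 60 µM final (0.6% v/v DMSO), and sealed plates were shaken at 200 rpm for 5 days at 20 °C. The proportion of mobile worms was scored under a dissection microscope relative to DMSO controls and averaged over two biological replicates.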

Ditylenchus dipsaci = assay: proportion of mobile D. dipsaci (mixed stage) relative to DMSO control (fraction of DMSO control); higher = more viable, less nematicidal, active = 0.86 or less; extreme values may be limits of the assay
Summary of the method: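 The worms, D. dipsaci raised on pea plants in Gamborg B-5 agar, were recovered through a filter funnel into water. Each well of a 96-well plate then held about 20 of them in distilled water plus pinned compound at 60 µM final (0.6% v/v DMSO), and the sealed plates were shaken at 200 rpm at 20 °C for 5 days. Following addition of 2 µL 1 M NaOH, mobile worms were counted by microscopy, and mobility was expressed against DMSO controls as the average of two biological replicates.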

## COc1nc(-c2ccccc2)ccc1-c1noc(-c2ccccc2Cl)n1
Meloidogyne hapla J2
  proportion of mobile M. hapla J2: 0.989
[1]
  proportion of mobile C. elegans dauer larvae: 1
Ditylenchus dipsaci
  proportion of mobile D. dipsaci: 1

## Cc1cccc(-c2noc(COc3cc(C)ccc3C)n2)c1
Meloidogyne hapla J2
  proportion of mobile M. hapla J2: 1.04
[1]
  proportion of mobile C. elegans dauer larvae: 1
Ditylenchus dipsaci
  proportion of mobile D. dipsaci: 1

## CCOc1nc(-c2ccccc2)ccc1-c1noc(-c2cccc(OC)c2)n1
Meloidogyne hapla J2
  proportion of mobile M. hapla J2: 0.759
[1]
  proportion of mobile C. elegans dauer larvae: 1
Ditylenchus dipsaci
  proportion of mobile D. dipsaci: 1

## Cc1cnc(NC(=O)CSc2nnc(-c3cccc(Cl)c3)o2)s1
Meloidogyne hapla J2
  proportion of mobile M. hapla J2: 0.97
[1]
  proportion of mobile C. elegans dauer larvae: 1
Ditylenchus dipsaci
  proportion of mobile D. dipsaci: 0.9

## COc1ccc(-c2nnc(SCc3cccc(C#N)c3)o2)cc1
Meloidogyne hapla J2
  proportion of mobile M. hapla J2: 0.785
[1]
  proportion of mobile C. elegans dauer larvae: 1
Ditylenchus dipsaci
  proportion of mobile D. dipsaci: 1

## COc1ccc(OCc2nc(-c3cccc(Br)c3)no2)cc1
Meloidogyne hapla J2
  proportion of mobile M. hapla J2: 1
[1]
  proportion of mobile C. elegans dauer larvae: 1
Ditylenchus dipsaci
  proportion of mobile D. dipsaci: 1

## CCc1ccc(NC(=O)CSc2nnc(-c3ccc(Cl)cc3Cl)o2)cc1
Meloidogyne hapla J2
  proportion of mobile M. hapla J2: 0.785
[1]
  proportion of mobile C. elegans dauer larvae: 1
Ditylenchus dipsaci
  proportion of mobile D. dipsaci: 1

## COc1cccc(-c2noc(COc3ccccc3Cl)n2)c1
Meloidogyne hapla J2
  proportion of mobile M. hapla J2: 0.998
[1]
  proportion of mobile C. elegans dauer larvae: 1
Ditylenchus dipsaci
  proportion of mobile D. dipsaci: 1

## Cc1ccc(SCc2nc(-c3cccc(C)c3)no2)cc1
Meloidogyne hapla J2
  proportion of mobile M. hapla J2: 1.01
[1]
  proportion of mobile C. elegans dauer larvae: 1
Ditylenchus dipsaci
  proportion of mobile D. dipsaci: 1

## COc1ccc(-c2noc(-c3cccc(Br)c3)n2)cc1
Meloidogyne hapla J2
  proportion of mobile M. hapla J2: 0.987
[1]
  proportion of mobile C. elegans dauer larvae: 1
Ditylenchus dipsaci
  proportion of mobile D. dipsaci: 1

## COc1ccccc1CC(=O)Nc1ccc(-c2noc(-c3ccc(Cl)cc3)n2)cc1
Meloidogyne hapla J2
  proportion of mobile M. hapla J2: 0.938
[1]
  proportion of mobile C. elegans dauer larvae: 1
Ditylenchus dipsaci
  proportion of mobile D. dipsaci: 1

## COc1ccccc1-c1nnc(SCc2ccc(F)cc2)o1
Meloidogyne hapla J2
  proportion of mobile M. hapla J2: 0.329 (active)
[1]
  proportion of mobile C. elegans dauer larvae: 1
Ditylenchus dipsaci
  proportion of mobile D. dipsaci: 1
